High-throughput results: PubChem BioAssay, National Center for Advancing Translational Sciences (NCATS)
DT40 TDP1 no CPT: qHTS for Inhibitors of human tyrosyl-DNA phosphodiesterase 1 (TDP1): qHTS in cells in absence of CPT | DT40 Tdp1-/- hTDP1 cells, no CPT, ATP luminescence, 48 h | Potency, µM (doses to about 46.2 µM), without a hit: top-dose activity change, negative = growth inhibition, actives largely listed as inhibitors | 420,000 tested, 15% active; further: potency means the concentration at half of the fitted maximal effect; nearly all actives have a fitted effect of over 55% in size
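Chicken DT40 Tdp1-/- cells complemented with human TDP1, screened without camptothecin (DMSO vehicle only), 400 cells/well. Compounds pin-transferred, cells incubated at 37 °C for at least 48 hr. Growth read as ATP-dependent luminescence (CellTiter-Glo, 30 min at RT).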
HT1080-NT tox: kills 2HG-producing HT-1080-NT fibrosarcoma cells; AID 686970; 360,000 tested, 1.6% active; Potency, µM (titrated, usually from 46.1 µM), for inactives: top-dose activity, negative = less viability, most hits filed as cytotoxic; HT-1080-NT fibrosarcoma viability, CellTiter-Glo ATP luminescence, 48 h;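 further: NT is the 2HG producing partner of a matched IDH1 knockdown line; potency means the concentration at half of the fitted maximal effect; 0% = DMSO-treated cells and -100% = media-only wells without cells; nearly all actives have a fitted effect of over 55% in size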
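Read-out is CellTiter-Glo luminescence after 10 minutes at room temperature, following 48 hours' compound treatment of HT-1080-NT cells (750 cells/well, RPMI, 5% FBS, 37 degrees C).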
ELG1 DNA repair: inhibitors of ELG1-dependent DNA repair in HEK293T cells | HEK293T ELG1-luciferase reporter, luminescence, 16 h; DNA damage induced by 5-fluorouridine | Potency, µM (titrated, usually from 46.1 µM), without a hit: at the highest dose activity change, negative = inhibition, hits mostly inhibitors | 330,000 tested, 2.3% active | AID 504467; further: potency means the concentration at half of the fitted maximal effect; nearly all actives have a fitted effect of over 55% in size
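DMSO vehicle served as the neutral condition. Each well held 2,000 cells given 5-fluorouridine plus compound; after 16 hr at 37 °C/5% CO2, ONE-Glo was added and luciferase measured 30 min later.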
IL1B secr inh: blocks inflammasome-driven IL-1 beta release | 360,000 tested, 4.7% active | THP-1 LPS/ATP IL-1B secretion, AlphaLISA, 16 h; stronger effect = lower value | AID 743279 | activity change, % at 57.5 µM; in the data active means activity change below about -50%; inconclusive means mostly about -30% to -49%
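Secreted IL-1B measured by AlphaLISA bead assay after 16 h compound exposure of THP-1 cells; compounds (final up to 57.5 uM) added 1 h before LPS (250 ng/mL) and ATP (1.25 mM) stimulation; lower signal means less secretion.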
HT1080 IDH1KD tx: toxicity to HT-1080 IDH1 knockdown cells (counter line). HT-1080 IDH1 knockdown viability, ATP luminescence, 48 h. Potency, µM (top dose mostly 46.1 µM), inactives show at the top dose activity, negative = toxicity, usual class: cytotoxic. AID 686971. 360,000 tested, 2% active;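 further: potency means the concentration at half of the fitted maximal effect; 0% = DMSO wells and -100% = cell-free medium wells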
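Viability of IDH1-knockdown HT-1080 fibrosarcoma cells was assessed by CellTiter-Glo after 48 h at 37 °C with titrated compound; concentration-effect curves were classified by fit quality and response size.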
DT40 TDP1 CPT: DT40-hTDP1 cell growth loss with CPT. AID 686979. 420,000 tested, 12% active. chicken DT40 Tdp1-/-;hTDP1 cells + 20 nM CPT, ATP luminescence, 48 h. Potency, µM (series often up to 46.2 µM), inactives show top-dose activity change, negative = growth inhibition, actives largely listed as inhibitors; further: potency means the concentration at half of the fitted maximal effect; nearly all actives have a fitted effect of over 55% in size
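Chicken DT40 Tdp1-/- cells stably complemented with human TDP1 were seeded at 400 cells/well in medium containing 20 nM camptothecin, exposed to pin-transferred compounds, and grown at 37 °C for at least 48 hr. Viability was read as ATP luminescence.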
Starred values were filed as active, the others as inactive; ? = inconclusive; . = no result shown; ! = not confirmed by another sample; [ ] = remark or other dose. Rows were chosen to be rich in hits. Some 19% of all compounds tested hit in one or more screens of this group. Unless noted, the call rests on the fitted dose curve; in most records, active means well fitted curve in the direction sought with a large enough effect; inconclusive means small, poorly fitted or top-dose-only effect, or another doubt; inactive means no such curve, though single readings can be large; an effect the other way counts as inactive or inconclusive. Unless noted, on the % scale 0 is the no-effect control and ±100 the full control effect.

SMILES	DT40 TDP1 no CPT	HT1080-NT tox	ELG1 DNA repair	IL1B secr inh	HT1080 IDH1KD tx	DT40 TDP1 CPT
CCOC(=O)Cc1csc(NC(=O)Nc2ccc(F)cc2)n1	18µM*	-20%	7.3µM*	1	-10%	?
COc1ccc(-c2cc(NC=O)c3ncc(-c4cc(OC)c(OC)c(OC)c4)n3c2)cc1	0.21µM*	?	.	108	?	0.15µM*
CCOc1ccc(-c2cncc3nccn23)cc1	-26%	?	.	-52*	14%	-22%
COCCNc1c(-c2ccc(O)cc2)nc2ccc(Cl)cn12	-101%	4%	-24%	-13	2%	33µM*
Cc1cc2nc(C(C)(C)C)c(Cc3ccccc3)n2c(C)c1Br	?	1%	.	64	-1%	?
Cc1cccc(C)c1OCc1nc2c3c(-c4ccccc4)c(-c4ccccc4)oc3ncn2n1	-11%	.	.	.	.	-4%
COc1ccc(CC(=O)Nc2cccc(-c3cn4ccccc4n3)c2)cc1	?	5%	?	-9	3%	?
COc1ccc(CNC(=O)c2nn(C)c3c2CS(=O)(=O)c2ccccc2-3)cc1	?	-12%	-4%	-27	-9%	?
Cc1c(C(=O)N2CCCCC2C)sc2ncnc(N3CCc4ccccc4C3)c12 (configuration not stated)	13µM*	8%	21µM*	-97*	-6%	?
C=CCN(Cc1cccc(OC)c1OC)C(=O)Oc1ccccc1	1%	-2%	2%	-11	-6%	?
C=CCn1cc(/C=N/Nc2nc3ccccc3[nH]2)c2ccccc21	?	21µM*	?	-95*	16µM*	?
CCOC(=O)c1c(C)n(-c2ccccc2)c2ccc(OC(=O)c3cccc(OC)c3OC)cc12	-26%	.	.	.	.	-18%
CCc1ccc(Nc2c([N+](=O)[O-])c(=O)oc3ccccc23)cc1	7.3µM*	-19%	?	?	-22%	?
Clc1cccc(Cl)c1C1=NOC(c2nnc(-c3ccccc3)o2)C1 (configuration not stated)	-21%	20%	?	-3	16%	-25%
CCOC(=O)Cn1c(=N)n(CCOc2cccc(C)c2)c2ccccc21	-22%	3%	?	-3	-2%	?
CC(=O)NCCc1c[nH]c2ccc(O)cc12	-18%	27%	.	2	5%	18µM*!
Cc1ccc(S(=O)(=O)N(C)C)cc1-n1c(SCC(=O)Nc2ccc(F)cc2)nc2ccccc2c1=O	?	-2%	?	0	-17%	?
Cc1ccc(NC(=O)CSc2nc3ccccc3c(=O)n2CCCC(=O)N2CCCC2)cc1	21µM*	-8%	-18%	-7	-8%	18µM*
Oc1c(N=Nc2ccc(F)cc2)ccc2ccccc12	15µM*	-27%	?	4	-15%	9.2µM*
CCOc1ccc(CCNC(=O)c2cc3sc(CC)cc3n2C)cc1OCC	12µM*	.	.	.	.	15µM*
CC1CCC(NC(=O)COC(=O)c2ccco2)CC1 (configuration not stated)	2%	2%	?	-9	10%	3%
O=S(=O)(c1ccc(Cl)c(NC(=S)N/N=C/c2ccc(O)cc2)c1)N1CCOCC1	4.6µM*	-21%	23µM*	-20	-15%	4.1µM*
Nc1ncnc2c1ncn2[C@@H]1O[C@H](CCC(=O)NCc2ccccc2)[C@@H](O)[C@H]1O	2%	-2%	.	24	16%	?
COc1ccc(C2=NN(C(=O)c3cccs3)C(c3ccccc3O)C2)cc1 (configuration not stated)	?	-29%	?	-59*	-27%	?
COC(=O)[C@@H]1CCCN1Cc1ccc2c(c1)CN(Cc1ccccc1)CCO2	-36%	.	.	.	.	15%[9.04 µM]
SMILES	DT40 TDP1 no CPT	HT1080-NT tox	ELG1 DNA repair	IL1B secr inh	HT1080 IDH1KD tx	DT40 TDP1 CPT
O=C(NCCc1ccccc1)c1ccc2c(c1)N(Cc1ccccc1)C(=O)c1ccccc1S2=O (configuration not stated)	?	.	.	.	.	29µM*
NC(CCc1ccccc1)c1csc(NC(=O)Nc2cccc(C(F)(F)F)c2)n1 (configuration not stated)	21µM*	16µM*	.	-57*	21µM*	?
CCC(=O)N1c2ccccc2CC1C(=O)NCc1cccc(OC)c1OC (configuration not stated)	-16%	.	.	.	.	?
CCN(CC)CCNC(=S)N1CCn2c(nc3ccccc32)C1	3%	-2%	3%	19	6%	5%
O=C(C[C@@H]1C/C=C\C[C@H](Cc2ccc(F)cc2)C(=O)OCCNC1=O)NCCO	-4%	16%	11%	1	24%	2%
O=C(CNC(=S)N(Cc1ccccc1F)C1CCCCC1)NCC1CCCO1 (configuration not stated)	?	-3%	?	-68*	1%	?
COc1ccc(N2CCN(C(CNC(=O)C(=O)NCCCn3ccnc3)c3ccco3)CC2)cc1 (configuration not stated)	17%	0%	-12%	-1	0%	-10%
O=C1CC(c2ccc(Cl)cc2)CC(=O)C1CS(=O)(=O)c1ccccc1 (configuration not stated)	-4%	-7%	?	-58*	0%	2%
Nc1cc(=O)[nH]c(SCc2ccccc2Cl)n1	?	-4%	6%	-9	-1%	-25%
COc1ccc(CNC(=O)N2[C@H]3CC[C@@H]2C=C(c2ccc(F)cc2OCc2ccccc2)C3)cc1OC	7.3µM*	13%	.	-14	-2%	8.2µM*
O=C(O)c1ccccc1SC1CC(=O)N(c2cccc3ccccc23)C1=O (configuration not stated)	2.6µM*	-22%	0%	-6	-6%	1.8µM*
CCO/C(=C/c1sc2ccc(OC)cc2[n+]1CCCS(=O)(=O)[O-])CC	3%	1%	-1%	0	0%	4%
COc1ccc(OC)c(-c2csc(-c3c(N)c(C(=O)c4ccc(Cl)cc4)n4ccccc34)n2)c1	-13%	.	.	.	.	7%
CC(C)C(NC(=O)c1ccccc1NC(=O)C(C)(C)C)C(=O)N1CCOCC1 (configuration not stated)	-4%	2%	0%	38	1%	-2%
